Inconclusive results are not listed. Active and inactive are the calls of the source. The call rests on the fitted dose curve; in most records, active means well fitted activation curve with a large enough effect in the repeat runs; inconclusive means weak or mixed curves; inactive means no such curve, though single readings can be large or run the other way.
Target: Aryl hydrocarbon receptor (Homo sapiens) (UniProt P35869)
Assay: qHTS assay to identify small molecule that activate the aryl hydrocarbon receptor (AhR) signaling pathway (AID 743085);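 further: HG2L7.5c1 human HepG2 liver cells with stably integrated DRE-driven firefly reporter; nearly all actives have a fitted effect of over 15% in size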
Details: HepG2 AhR-luc (HG2L7.5c1), luciferase, 24 h; series mostly up to 70.3 µM; activation: at the top concentration
Excerpt: U.S. Tox21 Program National Center for Advancing Translational Sciences [NCATS] NIH Chemical Genomics Center [NCGC] U.S. Environmental Protection Agency [EPA] National Institutes of Environmental Health Sciences [NIEHS] National Toxicology Program [NTP] U.S. Food and Drug Administration [FDA] Tox21 Assay overview: The Aryl hydrocarbon Receptor (AhR), a member of the family of basic helix-loop-helix transcription factors, is crucial to adaptive responses to environmental changes. AhR mediates cellular responses to environmental pollutants such as aromatic hydrocarbons through induction of phase I and II enzymes but also interacts with other nuclear receptor signaling pathways. A cell based HepG2-AhR-luc assay (HG2L7.5c1 cell line, developed by Dr. Michael S. Denison, University of California at Davis, was used to assess the activation of AhR. HepG2 (human hepatocellular carcinoma) cells were stably transfected with an Ah receptor-responsive firefly luciferase reporter gene plasmid containing 20 dioxin responsive elements and luciferase reporter gene. Increased luciferase activity can be used to identify the compounds that induce AhR activation.
Tox21 Assay Protocol Summary: 4000 cells in 5 uL/well were dispensed into white wall/solid bottom 1536-well plates using a Multidrop Combi (Thermo Fisher Scientific Inc., Waltham, MA) dispenser. After the assay plates were incubated at 37C for 5 h, 23 nL of compound or DMSO vehicle was transferred to the assay plates by a pintool station (Kalypsys, San Diego, CA). The plates were incubated at 37C for 24 hr. After 1 ul/well of CellTiter-Fluor reagent (Promega, Madison, WI) was added into the assay plates using a Flying Reagent Dispenser (FRD) (Aurora Discovery, CA), the assay plates were incubated at 37C for 30 min. The fluorescence intensity in the plates was measured using a ViewLux plate reader (PerkinElmer, Shelton, CT), followed by the addition of 4 uL of ONE-Glo Luciferase Assay reagent (Promega) using an FRD (Aurora Discovery). After the assay plates were incubated at room temperature for 30 min, luminescence intensity was measured using a ViewLux plate reader (Perkin Elmer).
On the % scale 0 is the no-effect control and ±100 the full control effect.

Chain of Aryl hydrocarbon receptor (Homo sapiens) (P35869 whole entry, looked up): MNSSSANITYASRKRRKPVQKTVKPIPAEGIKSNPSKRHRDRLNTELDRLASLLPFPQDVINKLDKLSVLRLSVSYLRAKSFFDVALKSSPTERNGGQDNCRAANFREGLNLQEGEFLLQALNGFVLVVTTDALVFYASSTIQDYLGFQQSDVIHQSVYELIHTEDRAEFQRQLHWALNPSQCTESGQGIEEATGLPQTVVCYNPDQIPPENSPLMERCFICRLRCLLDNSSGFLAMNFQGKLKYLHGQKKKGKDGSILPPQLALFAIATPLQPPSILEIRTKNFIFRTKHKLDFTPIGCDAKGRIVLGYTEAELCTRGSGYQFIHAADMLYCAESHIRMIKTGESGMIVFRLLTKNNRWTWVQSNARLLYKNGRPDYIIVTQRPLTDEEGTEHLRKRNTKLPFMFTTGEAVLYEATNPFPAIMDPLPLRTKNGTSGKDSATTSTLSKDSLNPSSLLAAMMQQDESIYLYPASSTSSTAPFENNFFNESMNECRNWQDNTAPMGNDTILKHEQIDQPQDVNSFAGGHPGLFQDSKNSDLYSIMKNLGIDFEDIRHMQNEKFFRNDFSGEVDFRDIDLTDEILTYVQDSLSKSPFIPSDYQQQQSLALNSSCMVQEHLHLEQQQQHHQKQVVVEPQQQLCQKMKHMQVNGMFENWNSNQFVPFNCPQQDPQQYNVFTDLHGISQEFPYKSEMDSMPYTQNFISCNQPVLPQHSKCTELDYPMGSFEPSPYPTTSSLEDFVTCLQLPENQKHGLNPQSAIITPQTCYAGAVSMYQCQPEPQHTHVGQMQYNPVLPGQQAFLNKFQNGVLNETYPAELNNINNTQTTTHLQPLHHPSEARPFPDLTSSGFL

Structure (SMILES) | activation
CC(=O)CC(C)C | -0.356% (inactive)
C1CCc2nnnn2CC1 | -1.26% (inactive)
COc1cc(C[C@H](C)N)c(OC)cc1Br | -1.88% [at 95 µM] (inactive)
CC[C@@]1([C@@H]2O[C@@H]([C@H]3O[C@@](O)(CO)[C@H](C)C[C@@H]3C)C[C@@H]2C)CC[C@H]([C@]2(C)CC[C@]3(C[C@H](O)[C@@H](C)[C@@H]([C@@H](C)[C@@H](OC)[C@H](C)C(=O)O)O3)O2)O1 (stereo in doubt) | -2.81% (inactive)
CCC(=O)O[C@H]1[C@@H](N2CCCCC2)C[C@H]2[C@@H]3CC[C@H]4C[C@H](OC(C)=O)[C@@H](N5CCCCC5)C[C@]4(C)[C@H]3CC[C@@]21C | -0.314% (inactive)
Cc1cc(C)c(N)cc1C | 7.27% (inactive)
CNC(C)[C@@H]1CC[C@@H](N)[C@@H](O[C@H]2[C@H](O)[C@@H](O[C@H]3OC[C@](C)(O)[C@H](NC)[C@H]3O)[C@H](N)C[C@@H]2N)O1 (stereo not given in full) | 3.23% [at 32.5 µM] (inactive)
CC(C)(c1cc(Br)c(OCCO)c(Br)c1)c1cc(Br)c(OCCO)c(Br)c1 | -0.804% (inactive)
C[C@]12CC[C@H]3[C@@H](CCC4=CC(=O)CC[C@@]43C)[C@@H]1CC[C@@H]2OC(=O)CCc1ccccc1 | -3.58% (inactive)
Clc1ccc([C@@H]2C[C@H]3CC[C@@H]2N3)cn1 | -2.01% (inactive)
C[C@@H]1O[C@@H]1P(=O)(O)O | -0.667% (inactive)
O=[N+]([O-])O[C@@H]1CO[C@H]2[C@@H]1OC[C@@H]2O | -4.23% (inactive)
CC[C@@H](O)C(C[C@@H](C)N(C)C)(c1ccccc1)c1ccccc1 | -3.35% [at 95 µM] (inactive)
C#C[C@]1(OC(=O)CCCCCC)CC[C@H]2[C@@H]3CCC4=CC(=O)CC[C@@H]4[C@H]3CC[C@@]21C | -2.09% (inactive)
CN1CCC(N(Cc2cccs2)c2ccccc2)CC1 | -1.65% (inactive)
C[N+]12CCC(CC1)C(OC(=O)C(O)(c1ccccc1)c1ccccc1)C2 (stereo not given) | -0.614% [at 32.5 µM] (inactive)
Brc1cc(Br)c(Oc2cc(Br)c(Br)cc2Br)cc1Br | -8.48% (inactive)
CN1C2CCC1CC(OC(c1ccccc1)c1ccc(Cl)cc1)C2 (stereo not given) | -13.5% (inactive)
Cc1ccc2c(c1)[C@]13CCCC[C@@H]1[C@H](C2)N(C)CC3 | -1.99% (inactive)
Cc1cc(C(C#N)c2ccc(Cl)cc2)c(Cl)cc1NC(=O)c1cc(I)cc(I)c1O (stereo not given) | 6.25% (inactive)
